# Experiments:
# Test in all cases: DAPPL (digital affinity profiling via proximity ligation, sequencing); 10 mM Tris-HCl pH 7.5, 50 mM NaCl, 1 mM DTT, 4% glycerol, room temperature, 30 min; GST-TFs on glutathione beads, 16-mer random dsDNA library, 0.1% formaldehyde crosslink after washing; high values mean tight binding
# Conditions in all cases: protein: recombinant; tags: N-terminal GST; dsDNA, one strand shown
# FLI1 = target: T1, FLI1 (Homo sapiens, UniProt Q01543 1-452)
# T1 sequence: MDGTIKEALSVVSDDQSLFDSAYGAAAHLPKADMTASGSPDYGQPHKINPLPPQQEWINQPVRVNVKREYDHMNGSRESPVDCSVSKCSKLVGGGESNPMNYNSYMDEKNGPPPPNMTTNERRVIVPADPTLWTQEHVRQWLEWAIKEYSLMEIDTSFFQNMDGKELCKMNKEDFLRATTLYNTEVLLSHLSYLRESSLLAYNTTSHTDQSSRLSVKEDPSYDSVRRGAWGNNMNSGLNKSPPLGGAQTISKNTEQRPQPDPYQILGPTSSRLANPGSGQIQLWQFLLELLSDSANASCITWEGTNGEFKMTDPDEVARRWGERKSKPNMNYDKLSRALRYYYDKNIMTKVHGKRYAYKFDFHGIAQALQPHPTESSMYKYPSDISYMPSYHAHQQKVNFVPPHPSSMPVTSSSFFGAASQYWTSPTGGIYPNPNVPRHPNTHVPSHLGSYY
# In short: (§1)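 Pools were built from human transcription factors expressed in yeast as GST fusions, captured on glutathione beads and DNA-barcoded, along with a tag-only sample. Incubation with 200 nmole of a 16-mer random double-stranded DNA library lasted 30 min at room temperature in Tris/NaCl/DTT/glycerol buffer, and was followed by washing, 0.1% formaldehyde crosslinking, proximity ligation, PCR amplification and Illumina NextSeq500 sequencing. Binding signal is the quotient of each hexamer's read frequency for a factor and its frequency for the tag-only sample.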
# ELK1 = target: T2, ELK1 (Homo sapiens, UniProt P19419 1-428)
# T2 sequence: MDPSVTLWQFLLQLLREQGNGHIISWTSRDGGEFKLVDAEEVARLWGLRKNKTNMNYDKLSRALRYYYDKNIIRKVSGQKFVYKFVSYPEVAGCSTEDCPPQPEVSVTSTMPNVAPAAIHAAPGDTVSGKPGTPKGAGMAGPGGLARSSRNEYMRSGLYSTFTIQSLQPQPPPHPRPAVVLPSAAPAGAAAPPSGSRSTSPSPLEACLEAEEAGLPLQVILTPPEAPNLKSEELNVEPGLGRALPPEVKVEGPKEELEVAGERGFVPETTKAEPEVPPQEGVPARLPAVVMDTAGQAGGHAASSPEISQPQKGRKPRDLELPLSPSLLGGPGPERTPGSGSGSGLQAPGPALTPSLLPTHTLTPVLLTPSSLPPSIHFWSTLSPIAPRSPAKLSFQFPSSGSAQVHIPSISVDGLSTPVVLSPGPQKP
# In short: as §1
# GABPA = target: T3, GABPA (Homo sapiens, UniProt Q06546 1-454)
# T3 sequence: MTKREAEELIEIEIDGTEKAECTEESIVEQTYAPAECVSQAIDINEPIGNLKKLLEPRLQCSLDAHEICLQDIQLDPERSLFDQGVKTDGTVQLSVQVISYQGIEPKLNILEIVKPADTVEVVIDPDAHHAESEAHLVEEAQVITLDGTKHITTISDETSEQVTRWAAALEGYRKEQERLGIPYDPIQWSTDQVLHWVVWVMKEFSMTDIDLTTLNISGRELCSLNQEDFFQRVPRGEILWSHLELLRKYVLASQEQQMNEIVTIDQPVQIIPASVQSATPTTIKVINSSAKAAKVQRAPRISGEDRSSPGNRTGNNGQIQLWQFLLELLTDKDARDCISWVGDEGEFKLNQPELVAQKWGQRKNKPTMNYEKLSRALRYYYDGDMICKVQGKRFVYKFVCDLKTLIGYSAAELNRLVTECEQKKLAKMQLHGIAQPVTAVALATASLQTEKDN
# In short: as §1
# ERG = target: T4, ERG (Homo sapiens, UniProt P11308 1-479)
# T4 sequence: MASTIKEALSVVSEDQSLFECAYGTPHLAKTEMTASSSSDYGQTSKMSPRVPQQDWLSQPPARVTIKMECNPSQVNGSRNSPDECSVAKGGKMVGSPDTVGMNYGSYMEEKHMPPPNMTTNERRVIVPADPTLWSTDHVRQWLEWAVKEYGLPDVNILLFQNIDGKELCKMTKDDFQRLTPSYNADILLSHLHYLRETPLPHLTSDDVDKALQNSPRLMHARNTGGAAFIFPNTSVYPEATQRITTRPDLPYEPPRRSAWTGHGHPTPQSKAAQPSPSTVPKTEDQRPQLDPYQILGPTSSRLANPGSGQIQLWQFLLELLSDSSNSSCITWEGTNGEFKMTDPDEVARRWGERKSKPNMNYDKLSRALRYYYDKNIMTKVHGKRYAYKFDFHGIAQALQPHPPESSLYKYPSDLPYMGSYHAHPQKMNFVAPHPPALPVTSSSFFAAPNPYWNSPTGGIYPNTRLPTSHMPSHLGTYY
# In short: as §1
# ELF1 = ELF1 (Homo sapiens, UniProt P32519 1-619)
# In short: as §1
# EHF = target: T5, EHF (Homo sapiens, UniProt Q9NZC4 1-300)
# T5 sequence: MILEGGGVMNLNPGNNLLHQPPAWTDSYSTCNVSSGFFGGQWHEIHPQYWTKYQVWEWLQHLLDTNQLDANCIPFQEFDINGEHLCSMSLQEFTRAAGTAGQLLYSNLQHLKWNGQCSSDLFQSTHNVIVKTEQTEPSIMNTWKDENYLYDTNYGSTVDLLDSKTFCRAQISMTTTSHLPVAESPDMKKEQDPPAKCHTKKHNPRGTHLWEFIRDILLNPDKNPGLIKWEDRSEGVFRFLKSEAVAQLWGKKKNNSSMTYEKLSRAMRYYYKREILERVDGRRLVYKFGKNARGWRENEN
# In short: as §1
# SPI1 = SPI1 (Homo sapiens, UniProt P17947 1-270)
# In short: as §1
# SPIB = SPIB (Homo sapiens, UniProt Q01892 1-262)
# In short: as §1
# ELK3 = target: T6, ELK3 (Homo sapiens, UniProt P41970 1-407)
# T6 sequence: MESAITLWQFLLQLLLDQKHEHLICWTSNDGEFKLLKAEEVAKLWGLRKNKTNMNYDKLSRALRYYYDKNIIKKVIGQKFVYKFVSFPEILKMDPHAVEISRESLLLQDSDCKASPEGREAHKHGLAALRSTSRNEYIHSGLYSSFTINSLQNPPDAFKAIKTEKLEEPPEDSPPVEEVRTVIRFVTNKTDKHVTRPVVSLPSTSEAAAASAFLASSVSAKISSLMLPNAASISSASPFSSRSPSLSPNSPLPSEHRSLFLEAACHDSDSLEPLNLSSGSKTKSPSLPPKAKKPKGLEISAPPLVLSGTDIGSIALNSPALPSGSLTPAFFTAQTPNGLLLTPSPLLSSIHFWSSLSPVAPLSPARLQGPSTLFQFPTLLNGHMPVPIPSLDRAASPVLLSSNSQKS
# In short: as §1
# Sequence of SPIB (Q01892 whole entry): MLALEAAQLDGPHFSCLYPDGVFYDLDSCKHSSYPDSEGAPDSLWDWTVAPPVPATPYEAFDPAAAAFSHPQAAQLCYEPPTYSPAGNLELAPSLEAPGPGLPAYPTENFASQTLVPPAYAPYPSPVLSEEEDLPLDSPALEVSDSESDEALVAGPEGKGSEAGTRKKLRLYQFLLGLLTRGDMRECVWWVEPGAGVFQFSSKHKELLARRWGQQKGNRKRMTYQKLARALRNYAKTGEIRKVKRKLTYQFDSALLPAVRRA
# Sequence of ELF1 (P32519 whole entry): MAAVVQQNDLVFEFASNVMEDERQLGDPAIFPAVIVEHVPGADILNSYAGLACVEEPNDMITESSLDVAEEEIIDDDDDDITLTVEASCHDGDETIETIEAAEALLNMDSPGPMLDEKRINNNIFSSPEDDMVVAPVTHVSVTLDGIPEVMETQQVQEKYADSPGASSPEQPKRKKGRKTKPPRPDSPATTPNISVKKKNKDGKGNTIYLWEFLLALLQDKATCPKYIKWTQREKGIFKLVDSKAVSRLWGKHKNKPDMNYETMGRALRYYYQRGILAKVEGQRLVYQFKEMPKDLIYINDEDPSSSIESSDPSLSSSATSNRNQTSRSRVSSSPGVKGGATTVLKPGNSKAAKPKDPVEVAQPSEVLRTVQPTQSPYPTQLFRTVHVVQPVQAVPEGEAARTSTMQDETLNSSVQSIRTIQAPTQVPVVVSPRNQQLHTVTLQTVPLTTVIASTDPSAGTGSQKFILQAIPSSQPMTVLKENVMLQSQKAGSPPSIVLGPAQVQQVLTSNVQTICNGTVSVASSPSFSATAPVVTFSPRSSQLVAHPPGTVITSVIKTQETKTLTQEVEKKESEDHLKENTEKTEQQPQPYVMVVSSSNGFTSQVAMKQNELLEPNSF
Sequence,binding signal (FLI1),binding signal (ELK1),binding signal (GABPA),binding signal (ERG),binding signal (ELF1),binding signal (EHF),binding signal (SPI1),binding signal (SPIB),binding signal (ELK3)
ATGTTT,"1.48 fold enrichment (6-mer frequency, TF over GST control)","1.37 fold enrichment (6-mer frequency, TF over GST control)","1.36 fold enrichment (6-mer frequency, TF over GST control)","1.39 fold enrichment (6-mer frequency, TF over GST control)","1.41 fold enrichment (6-mer frequency, TF over GST control)","1.41 fold enrichment (6-mer frequency, TF over GST control)","1.33 fold enrichment (6-mer frequency, TF over GST control)","1.38 fold enrichment (6-mer frequency, TF over GST control)","1.43 fold enrichment (6-mer frequency, TF over GST control)"
TATATT,"1.34 fold enrichment (6-mer frequency, TF over GST control)","1.33 fold enrichment (6-mer frequency, TF over GST control)","1.47 fold enrichment (6-mer frequency, TF over GST control)","1.41 fold enrichment (6-mer frequency, TF over GST control)","1.47 fold enrichment (6-mer frequency, TF over GST control)","1.43 fold enrichment (6-mer frequency, TF over GST control)","1.3 fold enrichment (6-mer frequency, TF over GST control)","1.34 fold enrichment (6-mer frequency, TF over GST control)","1.3 fold enrichment (6-mer frequency, TF over GST control)"
AATTAC,"1.24 fold enrichment (6-mer frequency, TF over GST control)","1.19 fold enrichment (6-mer frequency, TF over GST control)","1.26 fold enrichment (6-mer frequency, TF over GST control)","1.25 fold enrichment (6-mer frequency, TF over GST control)","1.26 fold enrichment (6-mer frequency, TF over GST control)","1.33 fold enrichment (6-mer frequency, TF over GST control)","1.35 fold enrichment (6-mer frequency, TF over GST control)","1.35 fold enrichment (6-mer frequency, TF over GST control)","1.24 fold enrichment (6-mer frequency, TF over GST control)"
AATACT,"1.16 fold enrichment (6-mer frequency, TF over GST control)","1.19 fold enrichment (6-mer frequency, TF over GST control)","1.23 fold enrichment (6-mer frequency, TF over GST control)","1.22 fold enrichment (6-mer frequency, TF over GST control)","1.29 fold enrichment (6-mer frequency, TF over GST control)","1.24 fold enrichment (6-mer frequency, TF over GST control)","1.21 fold enrichment (6-mer frequency, TF over GST control)","1.14 fold enrichment (6-mer frequency, TF over GST control)","1.23 fold enrichment (6-mer frequency, TF over GST control)"
TTGTGC,"1.28 fold enrichment (6-mer frequency, TF over GST control)","1.25 fold enrichment (6-mer frequency, TF over GST control)","1.27 fold enrichment (6-mer frequency, TF over GST control)","1.23 fold enrichment (6-mer frequency, TF over GST control)","1.14 fold enrichment (6-mer frequency, TF over GST control)","1.21 fold enrichment (6-mer frequency, TF over GST control)","1.18 fold enrichment (6-mer frequency, TF over GST control)","1.1 fold enrichment (6-mer frequency, TF over GST control)","1.21 fold enrichment (6-mer frequency, TF over GST control)"
ATGCTT,"1.35 fold enrichment (6-mer frequency, TF over GST control)","1.42 fold enrichment (6-mer frequency, TF over GST control)","1.26 fold enrichment (6-mer frequency, TF over GST control)","1.32 fold enrichment (6-mer frequency, TF over GST control)","1.27 fold enrichment (6-mer frequency, TF over GST control)","1.29 fold enrichment (6-mer frequency, TF over GST control)","1.24 fold enrichment (6-mer frequency, TF over GST control)","1.4 fold enrichment (6-mer frequency, TF over GST control)","1.36 fold enrichment (6-mer frequency, TF over GST control)"
CCTAGC,"1.18 fold enrichment (6-mer frequency, TF over GST control)","1.1 fold enrichment (6-mer frequency, TF over GST control)","1.31 fold enrichment (6-mer frequency, TF over GST control)","1.14 fold enrichment (6-mer frequency, TF over GST control)","1.24 fold enrichment (6-mer frequency, TF over GST control)","1.2 fold enrichment (6-mer frequency, TF over GST control)","1.04 fold enrichment (6-mer frequency, TF over GST control)","1.26 fold enrichment (6-mer frequency, TF over GST control)","1.22 fold enrichment (6-mer frequency, TF over GST control)"
